Consider 35 compounds from PubChem BioAssay AID2763 (National Center for Advancing Translational Sciences (NCATS), 2010).

Inconclusive results are not listed. Unmarked numbers belong to inactive results. Active and inactive are the calls of the source. Calls come from the whole dose curve; as a rule, active = well fitted inhibition curve with a large enough effect; inconclusive = small, poorly fitted or top-dose-only effect, or effect the other way; inactive = no such curve, though single readings can be large or run the other way.
% is set by controls: 0 for no effect and ±100 for the full control effect; potency is the fitted concentration of half-maximal effect.

This assay can be described thus: Concentration response confirmation VP16 counterscreen for inhibitors of ROR gamma transcriptional activity. Note: nearly all actives have a fitted effect of over 70% in size. The conditions noted are these: Drosophila S2 Gal4-VP16 UAS-luciferase, luminescence, 20 h; series mostly up to 46.1 µM; activity change, negative = inhibition: at the top concentration. A digest of the protocol:
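Drosophila Schneider cells stably carrying Gal4-VP16 under metallothionein promoter plus UAS-Photinus luciferase. Compound preincubated 1 hr, then 700 uM copper sulfate induction for 20 hr at ambient temperature; luminescence read.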
In the case of `Cc1cc(NC(=S)NC(=O)/C=C/c2ccc(S(=O)(=O)N3CCOCC3)cc2)ccc1Br`, the Potency is 11.2 µM (active).
On to `COc1ccc(C(=O)Nc2cc(-c3ccc(C)cc3)no2)cc1`, for which the “activity change, negative = inhibition” value was -17.6%.
Still for that read-out and setting: with `COc1ccc(OC)c(NC(=S)N(CCc2c(C)[nH]c3ccccc23)Cc2cccs2)c1` the figure was 11.4%.
As for `COc1ccc2nc(NC(=O)c3sc4nc(C)cc(C)c4c3N)sc2c1`, the Potency was 0.0791 µM (active).
`O=C(CSCCO)Nc1ccc(C2CCCCC2)cc1`: the Potency is 9.96 µM (active).
Consider `COC(=O)c1ccc(OCC(=O)c2ccc(O)cc2O)cc1`, for which the Potency was 1.58 µM (active).
On to `CCn1cc(C(=O)O)c(=O)c2cnc(N3CCN(C(=S)NC(=O)c4ccccc4)CC3)nc21`, for which the “activity change, negative = inhibition” value is 14.3%.
The same measure, in the same setting: the result for `Cc1ccc(C(=O)O/N=C/c2ccc(N(C)C)cc2)cc1` reads 15.9%.
Regarding `COc1ccc(C(=O)/C=C/c2ccc(OC)cc2OC)c(O)c1`, the “activity change, negative = inhibition” value is 20.2%.
On to `Oc1ccccc1-c1cc(-c2ccc3c(c2)OCCO3)n[nH]1`, for which the Potency was 19.9 µM (active).
On to `Cn1c(=O)c2c(nc(NCc3ccco3)n2Cc2ccccc2Cl)n(C)c1=O`, for which the Potency was 3.97 µM (active).
For `COc1ccc(-c2cc(C(F)(F)F)nc(S(=O)(=O)CCCC(=O)Nc3cccnc3Cl)n2)cc1OC`, the Potency is 9.96 µM (active).
On to `C=C(C)c1cccc(C(C)(C)NC(=O)N2CCN(CC)CC2)c1`, for which the “activity change, negative = inhibition” value was -13.2%.
Regarding `Cn1c(=O)[nH]c(=O)c2c1nc(NCc1ccco1)n2Cc1ccccc1Cl`, the “activity change, negative = inhibition” value is 11.1%.
With `COc1nc(N/N=C/c2cc3c(cc2Br)OCO3)nc(N2CCOCC2)n1`, the “activity change, negative = inhibition” value is 2.66%.
On the same count and under the same terms, with `CCOC(=O)[C@@H]1[C@H]2COc3cc(OC)ccc3[C@@H]2N2C(=O)N(c3ccc(C)cc3)C(=O)[C@@]12C` the figure was 7.17%.
As to `O=C(O)c1ccccc1SC1CC(=O)N(c2ccc3c(c2)OCO3)C1=O` (stereo not given), the Potency is 19.9 µM (active).
As for `COC1CCCCC1Nc1cc(C)ccc1C` (stereo not given), the “activity change, negative = inhibition” value was -4.68%.
On the same count and under the same terms, the result for `Cc1cc(-c2ccccc2)nc(N2CCC(C(=O)NCc3ccccc3Cl)CC2)n1` reads 11.3%; that for `CCOC(=O)c1nnsc1Nc1ccc(C)c(C)c1`, 22.9%.
`Cn1nccc1C(=O)NC1CCCc2c1cnn2-c1ccc(F)cc1F` (stereo not given): the Potency was 1.58 µM (active).
As to `Cc1cc(NC(=O)CN2CCOCC2)n(-c2nc3ccccc3s2)n1`, the Potency is 12.5 µM (active).
On to `O=C(CSc1ccccc1C(=O)N1CCCCC1)NCC1CCCCC1`, for which the “activity change, negative = inhibition” value is 0.588%.
Consider `CCN(C1CCCCC1)S(=O)(=O)c1ccc(S(=O)(=O)NCc2ccncc2)cc1`, for which the Potency is 28.1 µM (active).
With `Cc1nnsc1C(=O)NC1CCCc2c1cnn2-c1ccc(C(C)(C)C)cc1` (stereo not given), the Potency was 22.3 µM (active).
For `COc1ccc(OC)c(/C=C2\SC(=S)N(C(C(=O)O)c3ccccc3)C2=O)c1` (stereo not given), the “activity change, negative = inhibition” value is -2.55%.
Still for that read-out and setting: with `CCOc1cccc(-c2cc(-c3n[nH]c(=S)n3CC)c3ccccc3n2)c1` the figure was -3.87%.
`O=[N+]([O-])c1ccccc1/C=C/C=N/n1c(-c2ccccc2)n[nH]c1=S`: the “activity change, negative = inhibition” value is 17.5%.
Turning to `Cc1ccc(-n2[nH]c3c4c(ccc3c2=O)C(=O)c2ccccc2C4=O)cc1`, the “activity change, negative = inhibition” value was 3.45%.
Regarding `CCOc1ccc2nc(NC(=O)c3cnccn3)sc2c1`, the Potency was 9.96 µM (active).
For the compound `O=[N+]([O-])c1cc2c(cc1/C=N/Nc1nc(Nc3ccccc3)nc(N3CCCCC3)n1)OCO2`, the “activity change, negative = inhibition” value was 11.4%.
Regarding `COC(=O)Cn1c(CN2CCN(c3ccc(F)cc3)CC2)nc2c1c(=O)n(C)c(=O)n2C`, the Potency was 3.15 µM (active).
On the same count and under the same terms, with `Cc1ccc(C)c(/C=N/n2cc(-c3ccccc3)[nH]c2=S)c1` the figure was 9.96 µM (active).
Turning to `CN1CCN(CCC(=O)Nc2cccc(F)c2)CC1`, the “activity change, negative = inhibition” value was 10.5%.
For `Cc1cc(C)nc(-n2nc(C)cc2NC(=O)c2ccc(F)cc2F)n1`, the Potency is 2.81 µM (active).
